# Of roughly 7,900 targets only a part is listed; those with a hit were picked by preference. About 0.6% of all pairs of compound and target were hits. Unmarked numbers belong to inactive results.
# Compound: CNCc1ccc(-c2[nH]c3cc(F)cc4c3c2CCNC4=O)cc1 [rucaparib]
# Test: log2 fold change, soluble protein after heating vs DMSO (PISA); higher = thermal stabilisation; K562 cells, 10 uM, 30 min; active = over 0.2 and 3.5 SD of the protein, either way, in both replicates (recomputed)
# Method in brief: (§1)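 K562 cells at 2×10^6 cells/mL were given 10 μM compound for 30 min. Aliquots then went through 3 min of heating across 48°C-58°C, were pooled, and were extracted in PBS with 0.5% NP-40 at 4°C, and the supernatant after 21,000xg for 90 min was quantified by TMTpro 16plex LC-MS/MS with channel sums equalised. Thermal stability relative to control samples, from duplicates, is given as log2 fold change.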
# Sequence of UniProt Q9NQG6 (Q9NQG6 whole entry, looked up): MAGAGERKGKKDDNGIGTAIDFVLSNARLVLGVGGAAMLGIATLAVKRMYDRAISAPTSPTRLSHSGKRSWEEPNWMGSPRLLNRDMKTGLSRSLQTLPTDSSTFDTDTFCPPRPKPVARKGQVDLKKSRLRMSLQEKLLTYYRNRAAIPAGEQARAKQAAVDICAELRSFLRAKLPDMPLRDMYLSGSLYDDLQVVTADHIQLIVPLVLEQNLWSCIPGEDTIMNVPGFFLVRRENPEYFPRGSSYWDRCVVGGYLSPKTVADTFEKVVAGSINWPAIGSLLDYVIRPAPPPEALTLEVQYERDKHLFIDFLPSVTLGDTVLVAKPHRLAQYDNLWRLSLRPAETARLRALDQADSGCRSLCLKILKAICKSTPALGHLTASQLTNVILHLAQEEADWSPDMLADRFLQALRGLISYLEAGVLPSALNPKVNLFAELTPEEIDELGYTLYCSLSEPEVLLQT
# Sequence of UniProt Q8IVT5 (Q8IVT5 whole entry, looked up): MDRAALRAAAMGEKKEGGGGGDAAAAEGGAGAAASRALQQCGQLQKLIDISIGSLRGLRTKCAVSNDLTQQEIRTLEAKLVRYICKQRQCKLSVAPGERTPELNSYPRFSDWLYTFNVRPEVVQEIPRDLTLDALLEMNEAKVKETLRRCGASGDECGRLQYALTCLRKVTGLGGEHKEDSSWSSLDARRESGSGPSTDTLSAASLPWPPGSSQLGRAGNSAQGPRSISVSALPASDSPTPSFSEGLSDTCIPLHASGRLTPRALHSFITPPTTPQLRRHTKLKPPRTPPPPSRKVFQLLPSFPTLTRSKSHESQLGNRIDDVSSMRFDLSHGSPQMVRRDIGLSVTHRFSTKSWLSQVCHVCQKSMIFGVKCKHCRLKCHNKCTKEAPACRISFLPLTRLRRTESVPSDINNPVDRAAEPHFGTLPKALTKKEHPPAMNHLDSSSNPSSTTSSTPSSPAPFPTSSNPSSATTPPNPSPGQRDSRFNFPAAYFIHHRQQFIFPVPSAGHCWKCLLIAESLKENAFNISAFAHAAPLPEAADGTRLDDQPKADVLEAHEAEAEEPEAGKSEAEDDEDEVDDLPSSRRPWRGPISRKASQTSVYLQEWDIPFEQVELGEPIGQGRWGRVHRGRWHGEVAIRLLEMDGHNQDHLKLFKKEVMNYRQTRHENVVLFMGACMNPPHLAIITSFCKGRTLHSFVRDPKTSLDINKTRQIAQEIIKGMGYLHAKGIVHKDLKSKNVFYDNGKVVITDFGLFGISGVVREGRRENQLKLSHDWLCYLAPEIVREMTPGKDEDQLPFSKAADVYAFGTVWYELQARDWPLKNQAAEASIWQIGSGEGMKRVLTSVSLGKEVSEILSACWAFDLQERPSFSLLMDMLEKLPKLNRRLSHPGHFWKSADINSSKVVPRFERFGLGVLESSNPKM
# Sequence of UniProt Q9H1H9 (Q9H1H9 whole entry, looked up): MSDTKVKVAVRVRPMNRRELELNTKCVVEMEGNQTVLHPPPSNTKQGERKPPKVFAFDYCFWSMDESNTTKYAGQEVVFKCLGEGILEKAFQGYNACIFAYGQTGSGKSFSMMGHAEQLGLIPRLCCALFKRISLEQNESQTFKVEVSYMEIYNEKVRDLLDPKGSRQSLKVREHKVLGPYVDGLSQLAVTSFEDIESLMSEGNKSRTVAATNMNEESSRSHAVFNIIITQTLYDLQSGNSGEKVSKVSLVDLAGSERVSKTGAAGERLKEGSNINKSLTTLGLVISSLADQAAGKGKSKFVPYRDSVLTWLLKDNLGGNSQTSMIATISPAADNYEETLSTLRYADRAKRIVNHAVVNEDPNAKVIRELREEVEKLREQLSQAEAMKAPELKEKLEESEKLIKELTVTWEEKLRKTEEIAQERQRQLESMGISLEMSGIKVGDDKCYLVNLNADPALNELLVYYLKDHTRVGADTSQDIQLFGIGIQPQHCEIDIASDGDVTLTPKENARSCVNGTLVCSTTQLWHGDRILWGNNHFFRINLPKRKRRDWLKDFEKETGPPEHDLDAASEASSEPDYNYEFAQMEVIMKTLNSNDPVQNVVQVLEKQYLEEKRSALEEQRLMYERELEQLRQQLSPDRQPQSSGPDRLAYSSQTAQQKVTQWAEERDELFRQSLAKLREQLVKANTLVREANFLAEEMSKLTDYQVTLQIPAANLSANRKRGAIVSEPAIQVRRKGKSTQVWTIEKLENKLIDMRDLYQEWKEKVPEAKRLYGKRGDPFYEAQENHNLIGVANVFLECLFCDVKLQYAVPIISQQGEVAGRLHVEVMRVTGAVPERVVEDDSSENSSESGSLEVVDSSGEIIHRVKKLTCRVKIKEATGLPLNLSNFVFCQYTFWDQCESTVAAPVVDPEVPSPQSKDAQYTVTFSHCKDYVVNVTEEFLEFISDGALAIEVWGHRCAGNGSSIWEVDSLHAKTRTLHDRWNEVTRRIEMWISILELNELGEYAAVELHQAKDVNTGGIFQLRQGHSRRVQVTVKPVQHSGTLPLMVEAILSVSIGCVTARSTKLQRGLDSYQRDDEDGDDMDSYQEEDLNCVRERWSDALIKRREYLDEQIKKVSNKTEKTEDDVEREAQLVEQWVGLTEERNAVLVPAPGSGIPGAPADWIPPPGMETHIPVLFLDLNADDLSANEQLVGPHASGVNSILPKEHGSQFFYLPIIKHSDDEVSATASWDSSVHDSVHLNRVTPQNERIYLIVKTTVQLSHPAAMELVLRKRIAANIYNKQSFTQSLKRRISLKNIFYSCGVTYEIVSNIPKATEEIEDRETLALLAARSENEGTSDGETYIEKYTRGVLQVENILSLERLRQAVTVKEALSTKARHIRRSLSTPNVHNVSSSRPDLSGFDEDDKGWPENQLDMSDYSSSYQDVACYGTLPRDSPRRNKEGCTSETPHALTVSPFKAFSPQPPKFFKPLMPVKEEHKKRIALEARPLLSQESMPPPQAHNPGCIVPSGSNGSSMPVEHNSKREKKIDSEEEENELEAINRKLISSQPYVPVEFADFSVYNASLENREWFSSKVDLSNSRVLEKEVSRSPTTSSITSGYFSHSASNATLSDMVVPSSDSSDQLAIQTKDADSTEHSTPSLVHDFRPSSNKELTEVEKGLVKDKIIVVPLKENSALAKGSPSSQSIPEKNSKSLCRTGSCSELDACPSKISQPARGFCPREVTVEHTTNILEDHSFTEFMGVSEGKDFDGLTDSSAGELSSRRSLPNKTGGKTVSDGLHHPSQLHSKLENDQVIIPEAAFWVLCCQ
# Sequence of UniProt Q9GZY8 (Q9GZY8 whole entry, looked up): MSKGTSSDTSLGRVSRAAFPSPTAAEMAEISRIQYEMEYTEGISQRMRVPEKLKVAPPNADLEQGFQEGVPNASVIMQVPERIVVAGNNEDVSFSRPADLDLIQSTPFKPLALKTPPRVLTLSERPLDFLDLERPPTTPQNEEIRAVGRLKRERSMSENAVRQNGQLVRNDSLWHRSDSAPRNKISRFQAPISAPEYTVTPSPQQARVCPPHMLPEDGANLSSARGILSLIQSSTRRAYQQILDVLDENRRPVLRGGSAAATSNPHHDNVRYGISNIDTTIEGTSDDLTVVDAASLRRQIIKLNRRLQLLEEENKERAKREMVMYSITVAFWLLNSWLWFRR
# Sequence of UniProt A1L0T0 (A1L0T0 whole entry, looked up): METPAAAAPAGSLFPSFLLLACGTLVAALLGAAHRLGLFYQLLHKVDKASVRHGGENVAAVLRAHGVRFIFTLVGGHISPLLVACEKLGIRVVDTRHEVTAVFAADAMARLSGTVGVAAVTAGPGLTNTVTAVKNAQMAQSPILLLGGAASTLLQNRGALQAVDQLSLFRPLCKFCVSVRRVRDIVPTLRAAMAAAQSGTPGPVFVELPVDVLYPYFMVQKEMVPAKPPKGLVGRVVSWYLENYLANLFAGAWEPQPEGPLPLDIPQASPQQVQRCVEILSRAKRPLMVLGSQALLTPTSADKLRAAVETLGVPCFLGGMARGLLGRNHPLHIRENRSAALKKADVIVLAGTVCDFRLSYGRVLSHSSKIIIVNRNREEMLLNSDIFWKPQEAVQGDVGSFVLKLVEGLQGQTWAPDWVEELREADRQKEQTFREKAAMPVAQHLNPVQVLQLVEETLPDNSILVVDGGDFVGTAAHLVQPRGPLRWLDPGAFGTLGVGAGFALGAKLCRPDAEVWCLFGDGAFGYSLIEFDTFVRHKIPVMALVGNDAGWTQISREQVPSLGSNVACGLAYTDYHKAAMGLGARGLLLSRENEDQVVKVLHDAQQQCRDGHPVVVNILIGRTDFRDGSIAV
# Sequence of UniProt Q14681 (Q14681 whole entry, looked up): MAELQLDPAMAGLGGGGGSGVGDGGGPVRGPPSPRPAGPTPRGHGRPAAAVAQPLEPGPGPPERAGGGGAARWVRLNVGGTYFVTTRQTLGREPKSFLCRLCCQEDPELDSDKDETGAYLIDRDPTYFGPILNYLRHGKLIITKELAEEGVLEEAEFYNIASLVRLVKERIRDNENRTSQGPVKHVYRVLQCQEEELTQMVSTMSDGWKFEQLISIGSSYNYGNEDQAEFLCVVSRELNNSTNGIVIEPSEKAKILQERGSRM
# Sequence of UniProt P33947 (P33947 whole entry, looked up): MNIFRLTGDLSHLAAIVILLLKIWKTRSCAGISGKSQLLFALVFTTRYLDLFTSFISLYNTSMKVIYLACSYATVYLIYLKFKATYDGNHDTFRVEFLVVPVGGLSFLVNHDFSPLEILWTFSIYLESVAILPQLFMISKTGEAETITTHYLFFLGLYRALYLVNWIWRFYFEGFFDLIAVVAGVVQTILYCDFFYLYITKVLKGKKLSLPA
# Sequence of UniProt Q9NQ29 (Q9NQ29 whole entry, looked up): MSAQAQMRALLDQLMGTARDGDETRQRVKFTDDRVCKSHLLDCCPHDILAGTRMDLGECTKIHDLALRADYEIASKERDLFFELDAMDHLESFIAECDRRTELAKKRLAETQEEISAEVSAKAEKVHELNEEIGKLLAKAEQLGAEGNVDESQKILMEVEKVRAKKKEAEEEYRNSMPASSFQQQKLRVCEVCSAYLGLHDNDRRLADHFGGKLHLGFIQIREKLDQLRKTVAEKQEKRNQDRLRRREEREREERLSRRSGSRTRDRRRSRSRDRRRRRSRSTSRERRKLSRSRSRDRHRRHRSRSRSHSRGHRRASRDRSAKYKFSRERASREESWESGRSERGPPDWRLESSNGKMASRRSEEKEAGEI
row,Target,log2 fold change
1,IWS1 (UniProt Q96ST2),0.032
2,LUC7L2 (UniProt Q9Y383),-0.077
3,MARK3 (UniProt P27448),-0.016
4,MIEF1 (UniProt L0R8F8),0.024
5,KIF11 (UniProt P52732),0.183
6,LPIN3 isoform 2 (UniProt Q9BQK8),0.049
7,INPP5B (UniProt P32019),0.066
8,LNPEP (UniProt Q9UIQ6),-0.014
9,KDM1A isoform 2 (UniProt O60341),0.14
10,IPO13 (UniProt O94829),-0.016
11,MIEF1 (UniProt Q9NQG6),-0.009
12,KDELR2 (UniProt P33947),-0.072
13,KTN1 (UniProt Q86UP2),0.155
14,KHDRBS1 (UniProt Q07666),0.248 (active)
15,KSR1 (UniProt Q8IVT5),-0.044
16,LUC7L3 (UniProt O95232),-0.008
17,LAMP2 (UniProt P13473),-0.055
18,MED1 (UniProt Q15648),0.067
19,MICU2 (UniProt Q8IYU8),0.102
20,ILK (UniProt Q13418),0.026

row,Target,log2 fold change
1,KIF13A (UniProt Q9H1H9),0.008
2,KIF3A (UniProt Q9Y496),0.292
3,KDM5D isoform 3 (UniProt Q9BY66),0.067
4,KIAA1324L (UniProt A8MWY0),-0.021
5,MIER1 isoform 12 (UniProt Q8N108),-0.01
6,MIA2 (UniProt Q96PC5),0.074
7,LIMA1 isoform 4 (UniProt Q9UHB6),0.074
8,METTL18 (UniProt O95568),-0.041
9,KIF21A isoform 4 (UniProt Q7Z4S6),0.109
10,LUC7L (UniProt Q9NQ29),0.076
11,KEL (UniProt P23276),0.006
12,LEO1 (UniProt Q8WVC0),-0.151
13,LARP4 isoform 4 (UniProt Q71RC2),0.257
14,MFF (UniProt Q9GZY8),-0.059
15,MFN1 (UniProt Q8IWA4),-0.015
16,MCL1 (UniProt Q07820),0.029
17,LYN (UniProt P07948),0.13
18,ILVBL (UniProt A1L0T0),-0.024
19,KCTD2 (UniProt Q14681),0.066

# Compound: CNc1nc(-c2ccc3c(N)n[nH]c3c2)cc(N2C[C@@H](C(=O)NC3CCCCC3)CC[C@H]2C)n1
# Test: as above
# Method in brief: as §1
row,Target,log2 fold change
1,IWS1 (UniProt Q96ST2),-0.034
2,LUC7L2 (UniProt Q9Y383),-0.047
3,MARK3 (UniProt P27448),-0.069
4,MIEF1 (UniProt L0R8F8),-0.074
5,KIF11 (UniProt P52732),0.088
6,LPIN3 isoform 2 (UniProt Q9BQK8),0.049
7,INPP5B (UniProt P32019),0.043
8,LNPEP (UniProt Q9UIQ6),-0.02
9,KDM1A isoform 2 (UniProt O60341),0.021
10,IPO13 (UniProt O94829),-0.109
11,MIEF1 (UniProt Q9NQG6),-0.088
12,KDELR2 (UniProt P33947),-0.058
13,KTN1 (UniProt Q86UP2),-0.079
14,KHDRBS1 (UniProt Q07666),-0.009
15,KSR1 (UniProt Q8IVT5),0.038
16,LUC7L3 (UniProt O95232),-0.048
17,LAMP2 (UniProt P13473),-0.088
18,MED1 (UniProt Q15648),-0.045
19,MICU2 (UniProt Q8IYU8),-0.021
20,ILK (UniProt Q13418),0.031

row,Target,log2 fold change
1,KIF13A (UniProt Q9H1H9),-0.093
2,KIF3A (UniProt Q9Y496),0.037
3,KDM5D isoform 3 (UniProt Q9BY66),-0.078
4,KIAA1324L (UniProt A8MWY0),0.023
5,MIER1 isoform 12 (UniProt Q8N108),-0.056
6,MIA2 (UniProt Q96PC5),-0.001
7,LIMA1 isoform 4 (UniProt Q9UHB6),-0.089
8,METTL18 (UniProt O95568),-0.031
9,KIF21A isoform 4 (UniProt Q7Z4S6),0.077
10,LUC7L (UniProt Q9NQ29),-0.049
11,KEL (UniProt P23276),-0.026
12,LEO1 (UniProt Q8WVC0),-0.055
13,LARP4 isoform 4 (UniProt Q71RC2),0.059
14,MFF (UniProt Q9GZY8),-0.078
15,MFN1 (UniProt Q8IWA4),0.023
16,MCL1 (UniProt Q07820),-0.063
17,LYN (UniProt P07948),-0.022
18,ILVBL (UniProt A1L0T0),0.052
19,KCTD2 (UniProt Q14681),-0.243

# From the supplement of paper PMC10849652
